CHX counter: counter-screen for Shiga toxin inhibitors: cycloheximide protein synthesis inhibition; cell reporter, cycloheximide protein synthesis inhibition counterscreen; max response, %; 12% of 300,000 active; in the data active = max response mostly above about 13%, no sharp cut-off; inactive = mostly below about 14%; also: read at 38.3 µM for the half of the compounds with a filed dose; 0% is about no effect
LmPK inh: inhibitors of Leishmania mexicana pyruvate kinase; Potency, µM (top dose mostly 57.5 µM), inactives show at the highest dose activity change, negative = inhibition, most hits filed as inhibitors; 0.37% of 290,000 active; Q27686; AID 1721; purified LmPK, Kinase-Glo ATP luminescence, 1 h; also: potency is read from the fitted curve at half-maximal effect; % is scaled to controls: 0 for no effect and ±100 for the full control effect
Target sequence (Q27686 whole entry, looked up): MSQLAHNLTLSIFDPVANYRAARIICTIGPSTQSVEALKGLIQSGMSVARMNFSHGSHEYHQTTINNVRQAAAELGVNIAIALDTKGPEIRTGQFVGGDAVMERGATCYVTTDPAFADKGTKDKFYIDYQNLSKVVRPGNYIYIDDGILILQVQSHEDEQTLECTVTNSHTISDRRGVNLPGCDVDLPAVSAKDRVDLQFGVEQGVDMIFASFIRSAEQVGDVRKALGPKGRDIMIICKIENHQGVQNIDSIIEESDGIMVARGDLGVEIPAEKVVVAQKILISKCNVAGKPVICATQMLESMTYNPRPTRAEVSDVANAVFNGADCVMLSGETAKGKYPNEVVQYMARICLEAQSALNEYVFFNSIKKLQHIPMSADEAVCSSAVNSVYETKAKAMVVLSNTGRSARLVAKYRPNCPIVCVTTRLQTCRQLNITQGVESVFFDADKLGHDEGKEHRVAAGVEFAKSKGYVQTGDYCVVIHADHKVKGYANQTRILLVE
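Pyruvate kinase activity monitored as ATP production (luciferase luminescence). Conditions: 0.1 nM enzyme, 0.5 mM PEP, 0.1 mM ADP, 1 h, RT; normalized against uninhibited and no-enzyme wells.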
Giardia FBPA inh: Giardia lamblia aldolase inhibition; AID 2451; A8B2U2; 0.71% of 290,000 active; Potency, µM (highest dose often 59.6 µM), for the others: top-dose activity, negative = inhibition, usual class: inhibitors; purified Giardia FBPA; also: potency is read from the fitted curve at half-maximal effect; % is scaled to controls: 0 for no effect and ±100 for the full control effect; nearly all actives have a fitted effect of over 55% in size
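Giardia FBPA (40 nM reagent) was preincubated 10 min at RT with compound (up to 57.5 uM final), then substrate plus GAPDH/TPI/NAD/arsenate coupling system with diaphorase/resazurin was added; resorufin fluorescence (525/598 nm) was read after 20 min.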
Sm TGR inh: inhibitors of Schistosoma mansoni thioredoxin glutathione reductase. AID 485364. Q962Y6. Potency, µM (titrated, usually from 114 µM), for the others: at the highest dose activity change, negative = inhibition, usual class: inhibitors. 3% of 360,000 active. purified TGR, DTNB reduction, TNB absorbance 405 nm; also: potency is read from the fitted curve at half-maximal effect; % is scaled to controls: 0 for no effect and ±100 for the full control effect; nearly all actives have a fitted effect of over 60% in size
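Kinetic colorimetric format: TGR-catalysed, NADPH-driven DTNB reduction monitored via TNB absorbance. Enzyme dispensed at 20 nM; compound exposure 15 min at room temperature before reaction start.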
Tb PYK inh: T. brucei pyruvate kinase inhibition; TbPYK enzyme, Kinase-Glo Plus ATP luminescence, 45 min; Q57TT1; Potency, µM (doses to about 76.8 µM), for inactives: at the top dose activity, negative = inhibition, usual class: inhibitors; 0.12% of 410,000 active; also: potency is read from the fitted curve at half-maximal effect; % is scaled to controls: 0 for no effect and ±100 for the full control effect; nearly all actives have a fitted effect of over 50% in size
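TbPYK + substrate in 50 mM TEA pH 7.2, 100 mM KCl, 10 mM MgCl2, 0.05% BSA, 0.01% Tween-20; cpd pinned; ADP 130 uM final; 45 min RT; Kinase-Glo Plus 10 min; luminescence endpoint.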
Shiga inhibitor: inhibitors of Shiga toxin in Vero cells | 9.2% of 290,000 active | inhibition, % at 38.7 µM | Vero cells, Shiga toxin protein synthesis inhibition reporter; in the data active = inhibition mostly above about 28%, no sharp cut-off; inactive = mostly below about 43%; also: 0% is about no effect
The depositor's hits bear a star; ? = inconclusive; nt = not tested or not shown; + = active, no number; [ ] = remark or other dose. Shown is part of a subset that was picked to be rich in hits. Unless noted, calls follow the shape of the dose curve; as a rule, active = well fitted curve in the direction sought with a large enough effect; inconclusive = small, poorly fitted or top-dose-only effect, or another doubt; inactive = no such curve, though single readings can be large; an effect the other way counts as inactive or inconclusive.

SMILES	CHX counter	LmPK inh	Giardia FBPA inh	Sm TGR inh	Tb PYK inh	Shiga inhibitor
O=C(NC1CCCC1)c1ccc(Br)o1	-3	1%	0%	-5%	5%	-4
CC(C)CC(=O)Nc1ccc(C(=O)COC(=O)C2CC(=O)N(Cc3ccccc3)C2)cc1 (configuration not stated)	nt	nt	nt	-1%	1%	nt
CNC(=O)c1c(NC(=O)c2ccc(S(=O)(=O)N3CCCC(C)C3)cc2)sc2c1CCC2 (configuration not stated)	nt	nt	nt	?	5%	nt
Cc1cc(C)c2c(N)c(C(=O)Nc3ncc(C)s3)sc2n1	-7	-25%	-19%	-3%	-10%	-15
O=C1CC(N2CCN(S(=O)(=O)c3ccccc3F)CC2)C(=O)N1c1ccc(F)cc1F (configuration not stated)	nt	nt	nt	nt	4%	nt
COc1ccc(C2=C/C(=C\c3ccc(OC(C)=O)cc3)C(=O)O2)cc1	40*	5%	4%	50µM*	-7%	87*
COc1ccc(-c2cc(C(=O)NCc3cccs3)no2)cc1	23*	2%	5%	1%	3%	60*
CN(C)S(=O)(=O)c1ccc(C(=O)Nc2ccc3nc(N4CCOCC4)sc3c2)cc1	nt	nt	nt	nt	-9%	nt
Brc1ccc(COc2ncnc3ccccc23)cc1	7	1%	6%	3%	1%	-3
COc1ccc(CC(=O)NNC(=O)c2ccoc2C)cc1OC	6	0%	5%	6%	3%	-10
O=C(NC(=S)NCc1nc2ccccc2[nH]1)c1ccc(F)cc1	28*	-1%	-18%	?	-5%	37
COc1cccc(Nc2nc3ccc(OC)cc3s2)c1	57*	-8%	-14%	2%	-1%	89*
Cc1ccc(NC(=S)NC(=O)c2cncc(Br)c2)c(C)c1	nt	nt	nt	nt	4%	nt
O=[N+]([O-])c1ccccc1N/N=C/c1c[nH]c2ccccc12	67*	-22%	-7%	14%	-15%	88*
NNC(=O)c1ccc(OCC2CC(c3ccc(Cl)cc3)=NO2)cc1 (configuration not stated)	22*	6%	4%	10%	-1%	40*
Oc1ccc(-c2cnc3ccccc3n2)cc1	nt	nt	nt	nt	-13%	nt
CC1(C(=O)Nc2ccc3c(c2)OCO3)CCN1C(=O)c1ccco1 (configuration not stated)	nt	nt	nt	nt	3%	nt
Cc1csc(N/N=C/c2c(F)cccc2Cl)n1	38*	-1%	-13%	-32%	0%	86*
Cc1cc(C(=O)COC(=O)c2ccc3c(c2)OCO3)c(C)n1Cc1cccs1	54*	-2%	3%	?	3%	128*
Cc1ccc2nc(NC(=O)c3ccc4ncsc4c3)sc2c1	33*	1%	9%	7%	3%	60*
CCOC(=O)C1CCCN(C2CC(=O)N(c3ccc(N4C(=O)CC(N5CCCC(C(=O)OCC)C5)C4=O)cc3)C2=O)C1 (configuration not stated)	-4	0%	0%	20µM*	0%	-12
CCOC(=O)c1c(S(=O)(=O)NC2CCN(C(=O)OCC)CC2)c(C)n(C)c1C	-4	-2%	nt	-10%	3%	6
Cc1nc(SCC(=O)c2cccs2)c2oc3ccccc3c2n1	56*	-1%	2%	-14%	-1%	136*
CCC1=C/C(=C/c2sc3ccccc3[n+]2CC)CC(C)(C)C1	-6	6%	-27%	1.8µM*	?	6
CNc1c(NC(=O)C2CCC(C)CC2)c(=O)oc2ccccc12 (configuration not stated)	-8	0%	11%	-2%	4%	-3
SMILES	CHX counter	LmPK inh	Giardia FBPA inh	Sm TGR inh	Tb PYK inh	Shiga inhibitor
COc1cc(C(C)=O)ccc1OCc1cc(C(=O)N2CCSCC2)no1	18	3%	10%	?	0%	8
CC(C)=NO[C@@H](C)c1cn([C@H](CO)Cc2ccccc2)nn1	nt	nt	2%[12.9 µM]	nt	nt	nt
O=c1[nH]c(=S)n(C2CC2)c(O)c1/C=N/Nc1cccc2ccccc12	25*	-2%	?	35µM*	-7%	72*
O=C(NC(=S)NCc1nc2ccccc2[nH]1)c1ccccc1F	45*	2%	-25%	-25%	4%	105*
COC(=O)/C=C/C(=O)Nc1cccc(C(F)(F)F)c1	-2	-1%	2%	-15%	3%	18
[O-]/C(=C(\C(=S)Nc1cccc2ccccc12)[n+]1ccccc1)c1ccc2c(c1)OCCO2	22*	5%	10µM*	-12%	3%	39
CCCCOc1cccc(C(=O)N(Cc2ccc(Br)o2)C2CCS(=O)(=O)C2)c1 (configuration not stated)	nt	nt	nt	-2%	-4%	nt
Cc1ccc(NCc2ccncc2)c(Br)c1	12	-1%	?	2%	46%	33*
COCCCNC(=O)C(Cc1ccccc1)NS(=O)(=O)c1ccc2c(c1)c(=O)n(C)c(=O)n2C (configuration not stated)	-3	0%	9%	0%	3%	9
Cc1ccc(NC(=O)OCc2cc(-c3ccccc3)on2)cc1	38*	-1%	7%	nt	0%	75*
COc1ccc2nc(C)c3cc(C)oc3c2c1	0	0%	-1%	-10%	6%	-9
COCCn1c(C)cc(C(=O)CSc2ccc(NC(C)=O)cc2)c1C	47*	2%	6%	?	-8%	105*
C=CCN=C1NN=C(c2cc(C)n(CC=C)c2C)CS1	28*	?	-10%	-9%	?	10
C=CS(=O)(=O)N(Cc1ccc(Cl)c(Cl)c1)C[C@@H](O)CO	nt	nt	nt	nt	-6%	nt
Cc1ccc(S(=O)(=O)NCC(=O)N(CC(=O)NCC2CCCO2)Cc2ccco2)cc1 (configuration not stated)	10*	3%	-2%	6%	5%	29
COc1ccc(/C=C2\SC(=S)N(CCC(=O)Nc3cccc(O)c3)C2=O)cc1	39*	-4%	7%	2%	-1%	62*
Cc1c(/C=N/NC(=O)c2ccccc2O)c2ccccn2c1C(=O)c1ccc(F)cc1	15*	1%	-17%	1%	2%	27
N=C1c2ccccc2CN1CC(=O)c1ccccc1	41*	-21%	-1%	0%	-11%	40*
COCCCN1C(=O)C(CC(=O)NCc2ccco2)CC(C(=O)N(C)C)=C1C (configuration not stated)	nt	nt	nt	nt	-6%	nt
Cc1ccc2cccc(NC(=O)C(F)(F)F)c2n1	-5	6%	?	-2%	-3%	3
Cc1ccsc1-c1ccnc(-n2cccc2)n1	22*	-2%	7%	34%	1%	52*
